SMILES strings stand for the structures. Several values for one entry are separate records, joined by “and”; a condition that tells them apart may be missing. Equal values may be shown once. Inconclusive results are not listed. Activity calls are given as the source filed them. Calls follow the shape of the dose curve; as a rule, active = well fitted curve in the direction sought with a large enough effect; inconclusive = small, poorly fitted or top-dose-only effect, or another doubt; inactive = no such curve, though single readings can be large; an effect the other way counts as inactive or inconclusive. Square brackets hold non-standard residues; d marks the D form. Peptide text beside a SMILES is read from it. * marks the point of attachment. Nva = CCC[C@H](N)C(=O)O; Cbz = O=C(OCc1ccccc1)*

A short description of test [1]: Viability qHTS for spleen associated tyrosine kinase inhibitor (SYKi) naive MV4-11 cells (AID 1963823). Also: nearly all actives have a fitted effect of over 40% in size. An outline of the steps: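 SYKi-naive MV4-11 AML cells, 500 per well, were exposed to library compounds for 72 hr at 37 C, 5% CO2. Viability was then read by CellTiter-Glo luminescence after 10 min at room temperature.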
Test [2] can be described thus: Viability qHTS for spleen associated tyrosine kinase inhibitor (SYKi) drug resistant MV4-11 cells (AID 1963824). Also: nearly all actives have a fitted effect of over 35% in size. Put shortly:
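CellTiter-Glo luminescence, read 10 min after reagent addition, reports viability after a 72 hr compound exposure. Cells are an MV4-11 line made resistant to SYK inhibition, seeded at 500 per well onto compound-containing plates.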

Test [3] can be described thus: Quantitative highthroughput screen to assess conditional lethalithy of NOMO1 cells grown in RPMI1640 with untreated serum (RPMI+s) (AID 1963876). Also: nearly all actives have a fitted effect of over 35% in size.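 As to Viability: 100% = DMSO wells and 0% = empty wells without cells.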 An outline of the steps:
(§1)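 Each medium arm—HPLM with 10% dialyzed FBS, or RPMI1640 with 5 mM glucose and 10% untreated or dialyzed FBS—was screened against an 11-point, 3-fold compound titration for 48 h at 37 °C, with CellTiter-Glo luminescence as endpoint.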

Test [4] in a line: Quantitative highthroughput screen to assess conditional lethalithy of NOMO1 cells grown in RPMI1640 with dialyzed fetal bovine serum (RPMI+ds) (AID 1963877). Also: nearly all actives have a fitted effect of over 30% in size.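 As to Viability: series mostly up to about 46 µM; 100% = DMSO control wells and 0% = empty wells.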 Put shortly:
as §1

Test [5] in a line: Quantitative highthroughput screen to assess conditional lethalithy of NOMO1 cells grown in Human Plasma-Like Medium with dialyzed fetal bovine serum (HPLM+ds) (AID 1963878). Also: nearly all actives have a fitted effect of over 35% in size.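 As to Viability: 100% = DMSO wells and 0% = empty wells on each plate.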 An outline of the steps:
as §1

Test [6] in a line: Quantitative highthroughput screen to assess conditional lethalithy of P12 Ichikawa cells grown in Human Plasma-Like Medium with dialyzed fetal bovine serum (HPLM+ds) (AID 1963879). Also: nearly all actives have a fitted effect of over 35% in size. As to Viability: series mostly up to about 46 µM. Particulars: Potency: viability. Put shortly: as §1
Test [7] can be described thus: Quantitative highthroughput screen to assess conditional lethalithy of P12 Ichikawa cells grown in RPMI1640 with dialyzed fetal bovine serum (RPMI+ds) (AID 1963880). Also: nearly all actives have a fitted effect of over 35% in size.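 As to Viability: 100% = DMSO wells and 0% = empty wells on each plate.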 Particulars: Potency: P12-Ichikawa viability. An outline of the steps:
as §1

Test [8] in a line: Quantitative highthroughput screen to assess conditional lethalithy of P12 Ichikawa cells grown in RPMI1640 with untreated serum (RPMI+s) (AID 1963881). Also: nearly all actives have a fitted effect of over 35% in size.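 As to Viability: series mostly up to about 46 µM; 100% = DMSO wells and 0% = empty wells without cells.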 Conditions: Potency: viability. An outline of the steps:
as §1

A short description of test [9]: Quantitative highthroughput screen to assess conditional lethalithy of SEM cells grown in Human Plasma-Like Medium with dialyzed fetal bovine serum (HPLM+ds) (AID 1963882). Also: nearly all actives have a fitted effect of over 35% in size. As to Viability: series mostly up to about 46 µM. An outline of the steps: as §1
A short description of test [10]: Quantitative highthroughput screen to assess conditional lethalithy of SEM cells grown in RPMI1640 with unreated serum (RPMI+s) (AID 1963883). Also: nearly all actives have a fitted effect of over 35% in size.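 As to Viability: 100% = DMSO wells and 0% = empty wells without cells.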 An outline of the steps: as §1
Test [11] in a line: Quantitative highthroughput screen to assess conditional lethalithy of SEM cells grown in RPMI1640 with dialyzed fetal bovine serum (RPMI+ds) (AID 1963884). Also: nearly all actives have a fitted effect of over 35% in size.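 As to Viability: series mostly up to about 46 µM; 100% = DMSO control wells and 0% = empty wells without cells.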 Put shortly:
as §1

Test [12] is described as follows: Cellular viability qHTS for adrenocortical cancer (ACC) cell line SW-13 (AID 1963989). Also: nearly all actives have a fitted effect of over 65% in size.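 As to activity (max response): cells grown in serum-free medium with ITS supplement; % is scaled to controls: 0 for no effect and ±100 for the full control effect.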 Conditions: SW-13 ACC cells viability, CellTiter-Glo, 48 h; activity (max response): stronger effect = lower value. Put shortly:
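Compound titrations (up to 46 uM final, in DMSO) were applied to SW-13 cells for 48 h at 37C/5% CO2. Reading used CellTiter-Glo after 20 min at room temperature; fitted curves yielded IC50 and efficacy.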

Test [13] in a line: Cellular viability qHTS for adrenocortical cancer (ACC) cell line NCI-H295R (AID 1963990). Also: nearly all actives have a fitted effect of over 60% in size.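 As to activity change, negative = viability loss: 0% = DMSO only wells and -100% = full killing with cytotoxic reference compound.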 An outline of the steps: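 Readout: CellTiter-Glo luminescence, 20 min RT. Exposure: 48 h, 37C/5% CO2. Cells: NCI-H295R, ITS-DMEM serum-free. Range: up to 46 uM. Analysis: 4PL fit, IC50 plus efficacy.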
For orientation: In qHTS, concentration-response curves come from the screen itself.
Potency is read from the fitted curve at half-maximal effect.

In the case of `COc1ccc(C[C@@H](C)[C@@H](C)Cc2ccc(OC)c(OC)c2)cc1OC`, the Potency in test [1] was 6.61 µM (active); in [2], 11.8 µM (active); in [3] it was 2.35 µM (active); in test [4], 2.64 µM (active); in test [5] it was 0.833 µM (active); in test [6], 2.35 µM (active). The Potency in [7] is 2.35 µM (active); in test [8], 2.35 µM (active); in [9], 2.64 µM (active); in test [10], 2.64 µM (active); in test [11] it was 2.64 µM (active). In addition, the activity (max response) in [12] was -32.2% (inactive). In [13], the Potency result was “inactive”.
In the case of `Cn1cnc2c(F)c(Nc3ccc(Br)cc3Cl)c(C(=O)NOCCO)cc21`, the Potency is 0.296 µM (active) in test [1]; 668 nM (active) and 164 nM (active) and 468 nM (active) in test [2]; 0.59 µM (active) in test [3]; 0.296 µM (active) in [4]; 0.296 µM (active) in test [5]; 0.662 µM (active) in [6]. Also, the Potency was 0.743 µM (active) in test [7]; 0.662 µM (active) in [8]; 0.662 µM (active) in [9]; 0.469 µM (active) in test [10]; 0.469 µM (active) in test [11]. Moreover, the Potency entry in test [13] was “inactive”.
In the case of `CC(=O)Oc1ccccc1C(=O)O`, the Potency entry in [1], in test [2], in test [3], in [4], in test [5] and in [6] was “inactive” each time. Also, the Potency entry in [7], in test [8], in [9], in test [10], in test [11] and in [13] was “inactive” in each case.
Take `C[C@@H](N)C1CCC(C(=O)Nc2ccncc2)CC1` (stereo partly specified): the Potency entry in test [1], in [2], in test [3], in test [4], in test [5] and in test [6] was “inactive” in each case. For the same compound, the Potency entry in [7], in test [8], in test [9], in test [10], in test [11] and in [13] was “inactive” in each case. Moreover, in [12], the activity (max response) is -5.19% (inactive).
For `CC(C)(OCc1nn(Cc2ccccc2)c2ccccc12)C(=O)O`, the Potency entry in [1], in test [2], in [3], in [4], in [5] and in test [6] was “inactive” in each case. Also, the Potency entry in test [7], in [8], in test [9], in test [10], in test [11] and in test [13] was “inactive” throughout. The activity (max response) in test [12] is 3.54% (inactive).
Turning to `CCOC(=O)C1=C(O)C(=O)N(Cc2ccccc2)C1`, the Potency entry in [1], in [2], in [3], in test [4], in test [5] and in [6] was “inactive” each time. Further, the Potency entry in test [7], in test [8], in test [9], in [10], in test [11] and in test [13] was “inactive” throughout.
For `CN1CC(=O)NC1=NC(=O)Nc1cccc(Cl)c1`, the Potency entry in test [1], in test [2], in test [3], in test [4], in test [5] and in [6] was “inactive” throughout. Further, the Potency result in test [7], in [8], in [9], in test [10], in test [11] and in test [13] was “inactive” in each case. The activity (max response) in test [12] was -5.87% (inactive).
Turning to `CCN(c1ccccc1)c1cc(NC)[n+](C)c(C)n1`, the Potency in test [1] and in test [2] was 18.6 µM (active) in each case. The Potency entry in test [3], in test [4], in [5], in test [6], in test [7] and in test [8] was “inactive” in each case. In addition, the Potency entry in test [9], in [10], in [11] and in test [13] was “inactive” in each case. Moreover, the activity (max response) in [12] is -0.574% (inactive).
As for `O=P(O)(O)C(O)(Cn1ccnc1)P(=O)(O)O`, the viability (% of control) in test [1] is 79.2% [at 4.97 µM] (inactive). In addition, the viability, % of control in test [2] was 89.7% [at 4.97 µM] (inactive). Besides, the Potency entry in [3], in test [4], in [5], in [6], in [7] and in test [8] was “inactive” each time. Moreover, the Potency entry in test [9], in test [10] and in test [11] was “inactive” in each case. Besides, the activity (max response) in [12] is -1.67% (inactive). Moreover, the activity change, negative = viability loss in test [13] was -3.44% [at 3.81 µM] (inactive).
Regarding `CCC[C@@H](C=O)NC(=O)[C@H](CC(C)C)NC(=O)[C@H](CC(C)C)NC(=O)OCc1ccccc1` (Cbz-Leu-Leu-[Nva]-aldehyde), the Potency is 0.742 µM (active) in [1]; 0.934 µM (active) in test [2]; 1.32 µM (active) in test [3]; 2.64 µM (active) in test [4]; 1.87 µM (active) in test [5]; 3.32 µM (active) in test [6]. For the same compound, the Potency in test [7] was 3.32 µM (active); in [8], 2.64 µM (active); in test [9], 2.35 µM (active); in [10], 0.526 µM (active); in test [11] it was 1.48 µM (active); in [12], 2 µM (active). For the same compound, in test [13], the Potency is 1.58 µM (active).
Take `C[C@H]1[C@@H](OC(=O)CCC(=O)O)O[C@@H]2O[C@@]3(C)CC[C@@H]4[C@H](C)CC[C@@H]1[C@@]24OO3`: the Potency was 0.934 µM (active) in test [1]; 1.16 µM (active) in test [2]; 1.66 µM (active) in [3]; 1.32 µM (active) in test [4]; 2.09 µM (active) in test [5]; 11.8 µM (active) in [6]. The Potency in [7] is 6.62 µM (active); in [8], 5.26 µM (active); in test [9] it was 4.69 µM (active); in test [10], 3.72 µM (active); in [11], 4.18 µM (active); in [13], 17.8 µM (active).
As for `CN(C)c1ccc(C(=O)NCCCCCCC(=O)NO)cc1`, the Potency in test [1] was 0.833 µM (active); in test [2], 0.742 µM (active); in test [3], 2.96 µM (active); in [4], 2.35 µM (active); in test [5], 2.64 µM (active); in [6], 1.48 µM (active). Besides, the Potency in test [7] was 1.18 µM (active); in test [8], 1.48 µM (active); in test [9], 1.32 µM (active); in test [10] it was 1.32 µM (active); in test [11], 1.18 µM (active); in [13], 1.41 µM (active).
As to `CC1Cc2ccccc2N1NC(=O)c1ccc(Cl)c(S(N)(=O)=O)c1` (stereo unspecified), the Potency entry in test [1], in test [2], in test [3], in [4], in [5] and in test [6] was “inactive” in each case. The Potency entry in [7], in test [8], in test [9], in test [10], in test [11] and in test [13] was “inactive” each time. The activity (max response) in [12] is 9.73% (inactive) and 7.78% (inactive).
Take `Oc1cc2c(cc1O)C1c3ccc(O)c(O)c3OCC1(O)C2` (stereo unspecified): the Potency in test [1] was 16.6 µM (active); in [2], 14.8 µM (active). In addition, the Potency result in test [3], in test [4], in test [5], in test [6], in test [7] and in test [8] was “inactive” each time. Moreover, the Potency entry in test [9], in test [10], in test [11] and in test [13] was “inactive” each time.

These data come from PubChem BioAssay (NCATS).
